Assay [1] addresses rat CYP2A1, Cyp2a1 (gene 24894) (UniProt P11711). The experiment in a line: NVS_ADME_rCYP2A1: NovaScreen (NVS) CYP450-related Enzyme Activity (ADME) Assay for rat CYP2A1 (AID 2283114; active = hit-call score of the fitted dose curve at least 0.9, where 1 is the maximum; inactive = score below 0.9). A digest of the protocol: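 Recombinant rat CYP2A1, cell-free, fluorogenic substrate turnover read by fluorescence intensity 0.75 h after dosing. Primary screen at 10 uM in duplicate; actives rerun as concentration-response up to 20 uM; loss of signal versus acetonitrile control.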

Assay [2] deals with human CYP2D6, CYP2D6 (gene 1565) (UniProt P10635). Nature of the assay: NVS_ADME_hCYP2D6: NovaScreen (NVS) CYP450-related Enzyme Activity (ADME) Assay for human CYP2D6 (AID 2283107). Summed up:
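Biochemical fluorescence assay, insect-cell-derived enzyme. Read at 1 h; inhibition taken from loss of signal against acetonitrile. Screened at 10 uM in duplicate, with concentration series for actives.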

Assay [3] concerns the target human CYP2C9, CYP2C9 (gene 1559) (UniProt P11712). Nature of the assay: NVS_ADME_hCYP2C9: NovaScreen (NVS) CYP450-related Enzyme Activity (ADME) Assay for human CYP2C9 (AID 2283108). Summed up:
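Cell-free assay of recombinant human CYP2C9 produced in Sf9 cells, with enzyme activity read by fluorescence intensity 0.75 h after compound addition. Loss of signal versus an acetonitrile negative control indicates inhibition. Primary screen used 10 uM in duplicate; actives were retested in concentration series.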

For another assay, the system named is rat CYP3A1, gene 25642. The experiment in a line: NVS_ADME_rCYP3A1: NovaScreen (NVS) CYP450-related Enzyme Activity (ADME) Assay for rat CYP3A1 (AID 2283126). A digest of the protocol:
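Cell-free recombinant CYP assay with fluorescent substrate, read 0.5 h after dosing. Screened at 10 uM in duplicate, hits at up to 20 uM in concentration-response; loss of signal versus acetonitrile baseline.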

Assay [4] addresses rat CYP2A2, Cyp2a2 (gene 24895) (UniProt P15149). Nature of the assay: NVS_ADME_rCYP2A2: NovaScreen (NVS) CYP450-related Enzyme Activity (ADME) Assay for rat CYP2A2 (AID 2283116). Summed up: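 Cell-free recombinant rat CYP2A2 activity with fluorogenic substrate, fluorescence read 0.2 h after dosing. Chemicals screened at 10 uM in duplicate, hits then run in concentration-response up to 20 uM; signal loss versus acetonitrile baseline.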

The target of assay [5] is Cytochrome P450 3A4 (Homo sapiens) (UniProt P08684). Nature of the assay: NVS_ADME_hCYP3A4: NovaScreen (NVS) CYP450-related Enzyme Activity (ADME) Assay for human CYP3A4 (AID 2283110). Summed up: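 Cell-free assay using insect-cell-expressed human CYP3A4 with a fluorogenic substrate; fluorescence intensity was read 0.33 hour after dosing. Loss of signal relative to acetonitrile vehicle indicated inhibition. Primary single-concentration screen at 10 uM, in duplicate, then concentration series.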

For assay [6], the target named is rat CYP2C11, Cyp2c11 (gene 29277) (UniProt P08683). Nature of the assay: NVS_ADME_rCYP2C11: NovaScreen (NVS) CYP450-related Enzyme Activity (ADME) Assay for rat CYP2C11 (AID 2283118). Summed up: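 Cell-free recombinant rat enzyme with fluorescent substrate; readout 0.33 h after dosing, loss of signal versus acetonitrile control. Initial duplicate single-point at 10 uM; actives rerun in concentration series.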

The test system of another assay is rat CYP2C6, gene 293989. The experiment in a line: NVS_ADME_rCYP2C6: NovaScreen (NVS) CYP450-related Enzyme Activity (ADME) Assay for rat CYP2C6 (AID 2283120). A digest of the protocol:
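Cell-free recombinant rat CYP2C6 with fluorogenic substrate, read by fluorescence 1 h after dosing; acetonitrile as negative control. Primary screen at 10 uM in duplicate, actives then in concentration-response up to 20 uM.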

Assay [7] concerns the target rat CYP2C13, Cyp2c13 (gene 171521) (UniProt P20814). Nature of the assay: NVS_ADME_rCYP2C13: NovaScreen (NVS) CYP450-related Enzyme Activity (ADME) Assay for rat CYP2C13 (AID 2283121). A digest of the protocol:
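Recombinant rat CYP2C13 with fluorogenic substrate, 0.75 h cell-free incubation; primary screen in duplicate at 10 uM, actives followed in concentration series. Fluorescence loss relative to acetonitrile control indicates inhibition.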

Assay [8] addresses rat CYP2D2, Cyp2d26 (gene 25053) (UniProt P10634). The experiment in a line: NVS_ADME_rCYP2D2: NovaScreen (NVS) CYP450-related Enzyme Activity (ADME) Assay for rat CYP2D2 (AID 2283124). How it is done: NVS_ADME_rCYP2D2 is a biochemical, single-readout assay that uses extracted gene-proteins in a cell-free assay. Measurements were taken 0.75 hour after chemical dosing in a 96-well plate.NVS_ADME_rCYP2D2 is one of one assay component(s) measured or calculated from the NVS_ADME_rCYP2D2 assay. It is designed to make measurements of enzyme activity, a form of enzyme reporter, as detected with fluorescence intensity signals by Fluorescence technology.Data from the assay component NVS_ADME_rCYP2D2 was analyzed into 1 assay endpoint. This assay endpoint, NVS_ADME_rCYP2D2, was analyzed in the positive analysis fitting direction relative to Acetonitrile as the negative control and baseline of activity. Using a type of enzyme reporter, loss-of-signal activity can be used to understand changes in the enzymatic activity as they relate to the gene Cyp2d2. Furthermore, this assay endpoint can be referred to as a primary readout, because this assay has produced multiple assay endpoints where this one serves a enzymatic activity function. To generalize the intended target to other relatable targets, this assay endpoint is annotated to the cyp intended target family, where the subfamily is xenobiotic metabolism.
Binding assays used specific radioligands (tritiated, iodinated) with non-radioactive competitive displacement ligands in agonist or antagonist protocols (as indicated) and various reference compounds and inhibitors to titrate specific binding to receptors and transporters. Most enzyme assays (CYPs, kinases, phosphatases, proteases, HDACs) used recombinant protein and specific substrates (fluorescence mostly, some colorimetric and radioactive) and inhibitors, followed by a biochemical separation of substrate and product. All assays for the biochemical HTS were initially run in duplicate at a single concentration (10 uM for CYP450 assays and 25 uM for all others). Assay-chemical combinations meeting a pre-defined threshold (e.g., 30% inhibition and other criteria defined below) were then run in singleton concentration-response format with maximum concentration of 20 uM for CYPs and 50 uM for all others. Each assay was run with positive and negative controls, and concurrent controls on every plate. The follow-up (secondary) screen tested active chemical-pairs in concentration series, as well as a few additional assays not tested in the primary screen, some selected negative inactives, and several cases re-run in the concentration series for confirmatory purposes.

“And” between values parts separate entries of the source, which are not always exact repeats. Equal entries are not always repeated. Inconclusive results are not listed. The source made the active and inactive calls. Rule for the calls, unless noted: active = hit-call score of the fitted dose curve at least 0.9, where 1 is the maximum; inconclusive = response in the unintended direction; inactive = score below 0.9.

Chain of rat CYP2D2, Cyp2d26 (gene 25053) (P10634 whole entry, looked up): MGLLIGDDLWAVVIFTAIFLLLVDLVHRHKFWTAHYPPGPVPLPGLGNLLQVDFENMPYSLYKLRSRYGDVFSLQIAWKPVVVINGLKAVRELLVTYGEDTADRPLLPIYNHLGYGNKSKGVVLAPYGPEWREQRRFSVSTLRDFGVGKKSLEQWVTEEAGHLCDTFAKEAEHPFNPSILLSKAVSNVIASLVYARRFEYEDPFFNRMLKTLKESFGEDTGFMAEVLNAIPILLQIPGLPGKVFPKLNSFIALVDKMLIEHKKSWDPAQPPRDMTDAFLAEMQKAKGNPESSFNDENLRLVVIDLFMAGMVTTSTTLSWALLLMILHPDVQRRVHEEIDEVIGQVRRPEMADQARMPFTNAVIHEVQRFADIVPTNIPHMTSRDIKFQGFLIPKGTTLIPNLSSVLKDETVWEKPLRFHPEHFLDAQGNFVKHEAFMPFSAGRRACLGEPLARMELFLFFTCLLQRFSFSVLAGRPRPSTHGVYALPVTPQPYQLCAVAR
Chain of rat CYP2A2, Cyp2a2 (gene 24895) (P15149 whole entry, looked up): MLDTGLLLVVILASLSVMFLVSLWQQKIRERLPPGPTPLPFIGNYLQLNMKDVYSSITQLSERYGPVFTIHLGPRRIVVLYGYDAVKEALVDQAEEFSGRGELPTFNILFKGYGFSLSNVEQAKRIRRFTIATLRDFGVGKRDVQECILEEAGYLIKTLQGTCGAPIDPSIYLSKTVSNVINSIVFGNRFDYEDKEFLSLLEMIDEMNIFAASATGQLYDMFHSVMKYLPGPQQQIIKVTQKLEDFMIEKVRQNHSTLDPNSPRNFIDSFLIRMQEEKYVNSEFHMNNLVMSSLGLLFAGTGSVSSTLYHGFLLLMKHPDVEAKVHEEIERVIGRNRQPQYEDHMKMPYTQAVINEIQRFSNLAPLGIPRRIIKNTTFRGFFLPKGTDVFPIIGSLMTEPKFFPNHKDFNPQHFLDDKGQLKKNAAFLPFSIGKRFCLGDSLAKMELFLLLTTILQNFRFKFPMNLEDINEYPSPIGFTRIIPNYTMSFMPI
Chain of human CYP2D6, CYP2D6 (gene 1565) (P10635 whole entry, looked up): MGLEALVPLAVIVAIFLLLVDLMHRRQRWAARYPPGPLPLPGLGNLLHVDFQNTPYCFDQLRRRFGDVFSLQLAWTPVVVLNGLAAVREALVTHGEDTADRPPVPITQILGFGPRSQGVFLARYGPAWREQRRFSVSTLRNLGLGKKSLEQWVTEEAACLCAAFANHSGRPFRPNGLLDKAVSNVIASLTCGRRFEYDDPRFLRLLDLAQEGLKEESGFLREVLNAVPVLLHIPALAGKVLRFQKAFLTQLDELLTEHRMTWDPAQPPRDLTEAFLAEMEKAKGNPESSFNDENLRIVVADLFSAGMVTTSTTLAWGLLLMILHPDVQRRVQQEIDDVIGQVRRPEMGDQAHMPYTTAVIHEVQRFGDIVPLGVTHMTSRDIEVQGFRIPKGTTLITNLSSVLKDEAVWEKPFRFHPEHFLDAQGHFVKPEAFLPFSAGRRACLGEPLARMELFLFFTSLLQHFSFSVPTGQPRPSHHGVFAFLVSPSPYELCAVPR
Chain of rat CYP2A1, Cyp2a1 (gene 24894) (P11711 whole entry, looked up): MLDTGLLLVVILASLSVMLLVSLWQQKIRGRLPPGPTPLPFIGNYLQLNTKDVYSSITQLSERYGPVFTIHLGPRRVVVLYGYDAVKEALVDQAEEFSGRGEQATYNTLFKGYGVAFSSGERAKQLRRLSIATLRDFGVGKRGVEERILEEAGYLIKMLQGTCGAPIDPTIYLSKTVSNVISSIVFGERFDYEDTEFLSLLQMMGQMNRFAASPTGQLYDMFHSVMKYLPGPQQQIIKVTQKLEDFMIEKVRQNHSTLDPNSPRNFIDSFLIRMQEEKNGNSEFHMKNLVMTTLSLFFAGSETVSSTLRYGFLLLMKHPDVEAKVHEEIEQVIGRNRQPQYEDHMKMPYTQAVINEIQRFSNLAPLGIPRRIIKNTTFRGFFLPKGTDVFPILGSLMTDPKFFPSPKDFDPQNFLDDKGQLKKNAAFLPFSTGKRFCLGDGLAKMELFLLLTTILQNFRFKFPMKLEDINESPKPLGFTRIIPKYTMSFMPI
Chain of human CYP2C9, CYP2C9 (gene 1559) (P11712 whole entry, looked up): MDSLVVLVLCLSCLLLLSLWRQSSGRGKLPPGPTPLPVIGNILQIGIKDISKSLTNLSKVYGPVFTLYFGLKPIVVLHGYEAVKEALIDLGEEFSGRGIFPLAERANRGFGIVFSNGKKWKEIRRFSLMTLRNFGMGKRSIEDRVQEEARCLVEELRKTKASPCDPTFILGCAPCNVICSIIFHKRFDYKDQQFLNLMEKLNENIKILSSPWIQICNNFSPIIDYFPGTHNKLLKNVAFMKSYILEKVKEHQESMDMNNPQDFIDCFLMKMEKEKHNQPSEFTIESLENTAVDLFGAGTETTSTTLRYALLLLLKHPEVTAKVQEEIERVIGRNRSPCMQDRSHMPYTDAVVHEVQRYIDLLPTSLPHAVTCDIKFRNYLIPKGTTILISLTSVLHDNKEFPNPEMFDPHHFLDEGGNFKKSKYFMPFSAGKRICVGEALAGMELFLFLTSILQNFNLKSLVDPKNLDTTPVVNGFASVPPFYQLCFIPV
Chain of Cytochrome P450 3A4 (Homo sapiens) (P08684 whole entry, looked up): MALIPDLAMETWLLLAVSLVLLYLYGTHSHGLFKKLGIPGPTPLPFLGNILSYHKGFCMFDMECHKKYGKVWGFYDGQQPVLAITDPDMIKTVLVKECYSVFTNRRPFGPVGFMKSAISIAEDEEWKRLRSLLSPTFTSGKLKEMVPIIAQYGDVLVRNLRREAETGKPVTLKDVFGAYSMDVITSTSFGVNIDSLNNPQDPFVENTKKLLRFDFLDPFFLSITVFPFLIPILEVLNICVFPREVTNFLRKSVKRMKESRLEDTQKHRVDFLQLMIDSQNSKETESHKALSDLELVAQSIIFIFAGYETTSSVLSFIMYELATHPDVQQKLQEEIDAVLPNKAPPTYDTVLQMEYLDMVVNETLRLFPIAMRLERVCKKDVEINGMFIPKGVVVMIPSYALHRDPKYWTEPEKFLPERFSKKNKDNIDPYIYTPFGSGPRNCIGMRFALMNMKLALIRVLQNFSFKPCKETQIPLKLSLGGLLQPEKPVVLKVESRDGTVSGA
Chain of rat CYP2C13, Cyp2c13 (gene 171521) (P20814 whole entry, looked up): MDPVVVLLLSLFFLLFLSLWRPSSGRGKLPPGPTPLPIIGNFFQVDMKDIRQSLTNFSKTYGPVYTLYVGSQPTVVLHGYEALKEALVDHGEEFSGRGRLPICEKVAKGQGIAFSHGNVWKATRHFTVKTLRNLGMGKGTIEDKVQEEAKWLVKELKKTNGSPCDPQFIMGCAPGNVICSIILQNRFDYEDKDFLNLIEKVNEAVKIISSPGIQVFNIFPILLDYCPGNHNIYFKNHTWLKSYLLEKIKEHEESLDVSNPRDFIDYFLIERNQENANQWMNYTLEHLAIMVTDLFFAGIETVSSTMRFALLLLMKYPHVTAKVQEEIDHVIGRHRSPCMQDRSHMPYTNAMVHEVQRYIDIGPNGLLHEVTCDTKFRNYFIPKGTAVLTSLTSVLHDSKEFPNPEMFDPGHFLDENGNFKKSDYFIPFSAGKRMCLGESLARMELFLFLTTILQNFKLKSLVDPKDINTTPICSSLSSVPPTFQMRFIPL
Chain of rat CYP2C11, Cyp2c11 (gene 29277) (P08683 whole entry, looked up): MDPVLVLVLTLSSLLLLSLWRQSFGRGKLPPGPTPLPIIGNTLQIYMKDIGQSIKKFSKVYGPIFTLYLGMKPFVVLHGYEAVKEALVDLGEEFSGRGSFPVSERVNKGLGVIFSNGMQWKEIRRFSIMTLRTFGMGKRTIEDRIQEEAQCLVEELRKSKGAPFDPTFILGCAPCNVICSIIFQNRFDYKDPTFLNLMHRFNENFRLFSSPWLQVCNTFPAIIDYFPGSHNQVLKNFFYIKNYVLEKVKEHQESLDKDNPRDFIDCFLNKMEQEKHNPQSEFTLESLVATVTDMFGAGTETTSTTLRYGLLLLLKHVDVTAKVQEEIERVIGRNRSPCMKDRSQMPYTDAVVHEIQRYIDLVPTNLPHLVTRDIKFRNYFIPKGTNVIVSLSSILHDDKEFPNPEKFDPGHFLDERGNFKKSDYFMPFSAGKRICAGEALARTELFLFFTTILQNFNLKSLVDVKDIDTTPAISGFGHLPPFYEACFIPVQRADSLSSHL

In the case of `COC(=O)c1ccccc1C(=O)O`, the call in assay [1] was inactive.
By AC50 is commonly meant the concentration at which the activity in the assay is half-maximal. For `CCOC(=O)NCCOc1ccc(Oc2ccccc2)cc1`, the AC50 in assay [2] is 1980 nM (active); in assay [3] it was 10 µM (active); in the assay on rat CYP3A1, gene 25642, 5620 nM (active).
As to `CCNc1nc(N)nc(Cl)n1`, the molecule was classed as inactive in assay [4].
As for `Oc1ccc(C(c2ccc(O)cc2)C(Cl)(Cl)Cl)cc1`, the AC50 in assay [3] is 2.08 µM (active); in [5], 7750 nM (active); in assay [1], 1290 nM (active); in [4] it was 1.02 µM (active); in [6] it was 188 nM (active); with rat CYP2C6, gene 293989, 2570 nM (active). Further, the AC50 in assay [7] is 883 nM (active); in assay [8] it was 2740 nM (active); in the assay on rat CYP3A1, gene 25642, 2700 nM (active).
For the molecule `CCCCC(CC)COC(=O)c1ccccc1C(=O)O` (stereo not drawn), in assay [3], the concentration at half-maximal activity (AC50) is 5.35 µM (active).
As for `CC(C)(c1ccc(O)cc1)c1ccc(O)cc1`, the concentration at half-maximal activity (AC50) in assay [3] is 5.49 µM (active) [middle of 4 runs]; in assay [1], 4.1 µM (active) [middle of 4 runs]; in [4], 2.98 µM (active) [middle of 4 runs]; in [6] it was 1.16 µM (active) [middle of 4 runs]; in assay [7], 4.5 µM (active) [middle of 4 runs]; in the assay with rat CYP3A1, gene 25642, 9880 nM (active).
As to `CCOC(=O)C(C)Oc1ccc(Oc2nc3ccc(Cl)cc3o2)cc1` (stereo not drawn), the concentration at half-maximal activity (AC50) in [4] is 2 µM (active).
As to `CCCCC(CC)CN1C(=O)C2C3C=CC(C3)C2C1=O` (stereo not drawn), the AC50 was 3000 nM (active) in [5] and 6630 nM (active) in the assay on rat CYP3A1, gene 25642.
For the molecule `CCCCOCCOCCOCc1cc2c(cc1CCC)OCO2`, the AC50 in assay [2] is 3870 nM (active); in assay [3], 4.31 µM (active); in assay [6] it was 7570 nM (active); in the assay on rat CYP2C6, gene 293989 it was 6420 nM (active); in the assay with rat CYP3A1, gene 25642, 5030 nM (active). The call in [1] and in assay [8] was inactive.
In the case of `S=C([S-])NCCNC(=S)[S-].[Mn+2]`, the concentration at half-maximal activity (AC50) is 10 µM (active) in assay [3]; 10000 nM (active) in [7]; 7100 nM (active) with rat CYP3A1, gene 25642.
For the molecule `COc1nc(C)nc(NC(=O)NS(=O)(=O)c2ccccc2OCCCl)n1`, in [2], the AC50 was 1070 nM (active).
With `CCCCOC(=O)C(C)Oc1ccc(Oc2ccc(C(F)(F)F)cn2)cc1` (stereo not drawn), the half-maximal activity concentration (AC50) in assay [4] is 1.17 µM (active).
For the molecule `CCCCCCC(C)OC(=O)COc1nc(F)c(Cl)c(N)c1Cl` (stereo not drawn), the molecule was classed as inactive in assay [3] and in assay [4]. The concentration at half-maximal activity (AC50) in assay [5] is 7600 nM (active).
For the molecule `CN(C)C(=O)Nc1ccc(Cl)c(Cl)c1`, the AC50 in assay [1] was 316 nM (active); in the assay on rat CYP3A1, gene 25642, 5820 nM (active).
Take `COC(=O)CSc1cc(N=c2sc(=O)n3n2CCCC3)c(F)cc1Cl`: the outcome in assay [8] was inactive.
Take `C=CCOC(Cn1ccnc1)c1ccc(Cl)cc1Cl` (stereo not drawn): the AC50 in assay [2] is 3950 nM (active); in assay [3] it was 0.379 µM (active); in [1], 187 nM (active); in assay [4] it was 0.0175 µM (active); in assay [6], 463 nM (active); in the assay with rat CYP2C6, gene 293989, 452 nM (active). Moreover, the concentration at half-maximal activity (AC50) in assay [8] is 125 nM (active); in the assay with rat CYP3A1, gene 25642, 729 nM (active).
As for `S=C(S)NCCNC(=S)S.[Mn+2].[S-]C([S-])=NCCN=C([S-])[S-].[Zn+2]`, the half-maximal activity concentration (AC50) is 1.63 µM (active) and 1.92 µM (active) and 4.37 µM (active) in [3]; 10000 nM (active) in the assay with rat CYP3A1, gene 25642. In addition, the result in assay [7] was inactive.
On to `C#CCOC(=O)[C@@H](C)Oc1ccc(Oc2ncc(Cl)cc2F)cc1`, for which the outcome in [1] was inactive. The concentration at half-maximal activity (AC50) in assay [6] was 1100 nM (active); in the assay with rat CYP2C6, gene 293989, 310 nM (active).
With `CSC(=O)c1cccc2nnsc12`, the half-maximal activity concentration (AC50) is 3550 nM (active) in assay [2] and 4280 nM (active) with rat CYP3A1, gene 25642.

These data come from PubChem BioAssay (EPA / NIEHS).
